Data from PubChem BioAssay.
Active and inactive are the calls of the source.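 The calls were made as follows, unless noted: active = GFP response above 150% of the DMSO level; inconclusive = fewer than 70 events counted for a yeast strain; inactive = the rest.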

What was measured:
[1] = RPL19A-GFP modulators, yeast TOR pathway, confirmation, cell-based, S. cerevisiae, flow cytometry, cherry picks, mother/daughter gates (AID 2270;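 active = GFP response below 50% of the DMSO control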); conditions: S. cerevisiae RPL19A-GFP strain, 3 h, at 10 µM, stronger effect = lower value, 100 = same GFP as DMSO wells
[2] = LAP4-GFP expression modulators in yeast, confirmation, cell-based, cherry picks, flow cytometry, mother/daughter gates (AID 2271;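 active = GFP response above 150% of the DMSO control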;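 also: ratio of sample to DMSO plate mean so 100% equals DMSO level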); conditions: S. cerevisiae LAP4-GFP strain, 3 h, at 10 µM, stronger effect = higher value, 100 means same as DMSO control
[3] = modulators of MEP2-GFP levels in yeast, confirmation, S. cerevisiae, flow cytometry GFP, cherry picks (AID 2272;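 active = GFP response above 150% of the DMSO control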;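 also: ratio of well signal to plate DMSO mean so 100% equals DMSO level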); conditions: S. cerevisiae MEP2-GFP strain, 3 h, at 10 µM, stronger effect = higher value
[4] = AGP1-GFP expression modulators, hit retest, confirmation, cell-based, flow cytometry, S. cerevisiae, cherry picks (AID 2273);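 also: median GFP channel fluorescence over the whole cell population gate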; conditions: S. cerevisiae AGP1-GFP strain, 3 h, at 10 µM
[5] = modulators of CIT2-GFP expression in yeast, confirmation, S. cerevisiae, GFP fusion, cherry picks, mother/daughter gates (AID 2274); conditions: S. cerevisiae CIT2-GFP strain, flow cytometry, 3 h, at 10 µM, stronger effect = higher value
[6] = measured here: daughter cell gate
[7] = measured here: mother cell gate
[8] = measured here: daughter cell gate response
[9] = measured here: mother cell gate response

COc1ccccc1N1CCN(C2CCCN(Cc3cc(F)cc(F)c3)C2)CC1 (stereo not drawn)
GFP response vs DMSO [1]: 96% (inactive) | GFP response vs DMSO [1, 6]: 97.3% | GFP response vs DMSO [1, 7]: 95.9% | GFP response relative to DMSO [2]: 98.9% (inactive) | GFP response relative to DMSO [2, 8]: 97.5% | GFP response relative to DMSO [2, 9]: 98.4% | GFP response vs DMSO [3]: 99.3% (inactive) | GFP response, % of DMSO [4]: 102% (inactive) | GFP response, % of DMSO [5]: 103% (inactive) | GFP response, % of DMSO [5, 6]: 99.3% | GFP response, % of DMSO [5, 7]: 104%

Clc1ccc(Nc2ncnc3ccc(Br)cc23)cc1
GFP response vs DMSO [1]: 98.4% (inactive) | GFP response vs DMSO [1, 6]: 89.5% | GFP response vs DMSO [1, 7]: 99% | GFP response relative to DMSO [2]: 122% (inactive) | GFP response relative to DMSO [2, 8]: 102% | GFP response relative to DMSO [2, 9]: 124% | GFP response vs DMSO [3]: 95.4% (inactive) | GFP response, % of DMSO [4]: 86.2% (inactive) | GFP response, % of DMSO [5]: 86.3% (inactive) | GFP response, % of DMSO [5, 6]: 83.5% | GFP response, % of DMSO [5, 7]: 84%

CC(Oc1cccc(Cl)c1)C(=O)Nc1nc(-c2ccccn2)cs1 (stereo not drawn)
GFP response vs DMSO [1]: 105% (inactive) | GFP response vs DMSO [1, 6]: 97% | GFP response vs DMSO [1, 7]: 103% | GFP response relative to DMSO [2]: 161% (active) | GFP response relative to DMSO [2, 8]: 140% | GFP response relative to DMSO [2, 9]: 167% | GFP response vs DMSO [3]: 104% (inactive) | GFP response, % of DMSO [4]: 90.8% (inactive) | GFP response, % of DMSO [5]: 86.1% (inactive) | GFP response, % of DMSO [5, 6]: 93.2% | GFP response, % of DMSO [5, 7]: 81.6%

CCOC(=O)Cc1csc(NC(=O)CCCCCN2C(=O)c3cccc4cccc(c34)C2=O)n1
GFP response vs DMSO [1]: 98.7% (inactive) | GFP response vs DMSO [1, 6]: 99.3% | GFP response vs DMSO [1, 7]: 99.3% | GFP response relative to DMSO [2]: 88.4% (inactive) | GFP response relative to DMSO [2, 8]: 87.8% | GFP response relative to DMSO [2, 9]: 89.7% | GFP response vs DMSO [3]: 102% (inactive) | GFP response, % of DMSO [4]: 98.2% (inactive) | GFP response, % of DMSO [5]: 102% (inactive) | GFP response, % of DMSO [5, 6]: 98.3% | GFP response, % of DMSO [5, 7]: 101%

Cc1ccccc1NC(=O)c1ccccc1O
GFP response vs DMSO [1]: 94% (inactive) | GFP response vs DMSO [1, 6]: 92.9% | GFP response vs DMSO [1, 7]: 94% | GFP response relative to DMSO [2]: 106% (inactive) | GFP response relative to DMSO [2, 8]: 101% | GFP response relative to DMSO [2, 9]: 108% | GFP response vs DMSO [3]: 101% (inactive) | GFP response, % of DMSO [4]: 93.8% (inactive) | GFP response, % of DMSO [5]: 100% (inactive) | GFP response, % of DMSO [5, 6]: 97.4% | GFP response, % of DMSO [5, 7]: 98.1%

COc1ccc(C(=O)/C=C2/C(=O)Nc3ccccc32)cc1
GFP response vs DMSO [1]: 86.7% (inactive) | GFP response vs DMSO [1, 6]: 88.1% | GFP response vs DMSO [1, 7]: 82.7% | GFP response relative to DMSO [2]: 133% (inactive) | GFP response relative to DMSO [2, 8]: 122% | GFP response relative to DMSO [2, 9]: 139% | GFP response vs DMSO [3]: 96.2% (inactive) | GFP response, % of DMSO [4]: 95.4% (inactive) | GFP response, % of DMSO [5]: 98.3% (inactive) | GFP response, % of DMSO [5, 6]: 97.2% | GFP response, % of DMSO [5, 7]: 91.4%

CC1(C(=O)OCc2cc(=O)n3cc(Br)ccc3n2)CC1(Cl)Cl (stereo not drawn)
GFP response vs DMSO [1]: 92.5% (inactive) | GFP response vs DMSO [1, 6]: 89.9% | GFP response vs DMSO [1, 7]: 93.8% | GFP response relative to DMSO [2]: 133% (inactive) | GFP response relative to DMSO [2, 8]: 123% | GFP response relative to DMSO [2, 9]: 139% | GFP response vs DMSO [3]: 94.4% (inactive) | GFP response, % of DMSO [4]: 103% (inactive) | GFP response, % of DMSO [5]: 88.5% (inactive) | GFP response, % of DMSO [5, 6]: 87.3% | GFP response, % of DMSO [5, 7]: 88.8%

O=C(/C=C/c1ccc(-c2ccccc2[N+](=O)[O-])o1)c1ccc(Br)cc1
GFP response vs DMSO [1]: 96.4% (inactive) | GFP response vs DMSO [1, 6]: 97.6% | GFP response vs DMSO [1, 7]: 96.7% | GFP response relative to DMSO [2]: 121% (inactive) | GFP response relative to DMSO [2, 8]: 118% | GFP response relative to DMSO [2, 9]: 126% | GFP response vs DMSO [3]: 105% (inactive) | GFP response, % of DMSO [4]: 94.1% (inactive) | GFP response, % of DMSO [5]: 101% (inactive) | GFP response, % of DMSO [5, 6]: 105% | GFP response, % of DMSO [5, 7]: 99.7%
